# Among all 96,000 compounds or so, about 1,400 (1.5%) were called active. The sample holds actives, similar compounds and a random draw of the others, so the mix is not that of the screen.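 How the source made its calls: active means activation factor of 2 or more for CYP2C9 at a 5 µM dose; inactive means the rest.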
# Target: Cytochrome P450 2C9 (Homo sapiens) (UniProt P11712)
# Test: enhancers of cytochrome P450 2C9 turnover – biochemical, luminescence, primary screen (AID 1024);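 further: 0 = sulfaphenazole-blocked wells and 1 = vehicle-only wells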
# Conditions: recombinant CYP2C9, luciferin-H conversion, at 5 µM, active compounds read high, factor 1 = untreated enzyme, 0 = blocked
# Sequence of Cytochrome P450 2C9 (Homo sapiens) (P11712 whole entry, looked up): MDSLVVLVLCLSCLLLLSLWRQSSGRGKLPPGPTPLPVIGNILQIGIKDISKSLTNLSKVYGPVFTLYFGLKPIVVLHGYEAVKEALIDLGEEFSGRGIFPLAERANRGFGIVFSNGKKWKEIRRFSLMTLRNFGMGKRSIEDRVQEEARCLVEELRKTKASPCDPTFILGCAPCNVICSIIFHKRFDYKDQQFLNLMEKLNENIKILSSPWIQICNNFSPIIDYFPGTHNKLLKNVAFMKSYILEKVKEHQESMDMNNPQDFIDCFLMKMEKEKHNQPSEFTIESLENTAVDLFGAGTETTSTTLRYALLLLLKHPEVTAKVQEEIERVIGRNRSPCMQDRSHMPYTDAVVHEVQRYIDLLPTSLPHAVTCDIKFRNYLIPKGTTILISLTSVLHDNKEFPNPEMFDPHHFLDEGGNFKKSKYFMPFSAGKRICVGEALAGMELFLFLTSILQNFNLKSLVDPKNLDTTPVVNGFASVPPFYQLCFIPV
row,SMILES,activation factor
1,COc1ccc(S(=O)(=O)NC(CC(=O)NCc2ccccc2OC)c2ccco2)cc1 (stereo not given),1.4 (inactive)
2,C=CCn1c(COc2ccccc2F)nnc1SCC(=O)N1CC(=O)Nc2ccccc21,0.9 (inactive)
3,CCOC(=O)N1CCN(C(=O)c2n[nH]c(=O)c3ccccc23)CC1,1 (inactive)
4,CCN(c1ccccc1)S(=O)(=O)c1ccc(NC(=O)C(C)(C)C)cc1,0.7 (inactive)
5,Cn1cc(CCC(=O)NCc2ccc3c(c2)OCO3)c2ccccc21,2.2 (active)
6,COc1ccc([N+](=O)[O-])cc1NC(=O)CCc1ccccc1,1.7 (inactive)
7,COc1ccc(Cl)cc1C(=O)NCc1cn(C)nc1C,1 (inactive)
8,O=C(NCc1ccco1)C1CCCN(S(=O)(=O)c2ccccc2)C1 (stereo not given),0.7 (inactive)
9,Cc1ccc(S(=O)(=O)NCCN2CCOCC2)cc1C,0.8 (inactive)
10,CCN(c1ccccc1)S(=O)(=O)c1ccc(N)cc1,2.4 (active)
11,CCOC(=O)c1sc(C)c2c1NC(C)(c1cccc3ccccc13)NC2=O (stereo not given),0 (inactive)
12,CCOc1cc(N2CCOCC2)c(OCC)cc1NC(=O)COc1cccc2cccnc12,1 (inactive)
13,O=C(CC1OC(=O)c2ccccc21)NC1CCCCC1 (stereo not given),2 (active)
14,N#Cc1ccsc1NC(=O)CN1CCCCC1,1.2 (inactive)
15,CCOC(=O)c1c(NC(=O)c2ccc(N3CCOCC3)c([N+](=O)[O-])c2)sc(C)c1C,0.9 (inactive)
16,O=C(CN1CCOCC1)Nc1ccccc1,0.9 (inactive)
17,CC1CC(C)CN(C/C=C/c2ccccc2[N+](=O)[O-])C1 (stereo not given),0.9 (inactive)
18,COc1ccc(C2CC(=O)n3c(nc4ccccc43)S2)cc1OC (stereo not given),0.9 (inactive)
19,CCOC(=O)N1CCN(CC(=O)n2c(C)c(C)c3ccccc32)CC1,2.3 (active)
20,COc1cccc(C(=O)Nc2ccc(NC(=O)c3ccco3)cn2)c1,0.8 (inactive)
21,O=C1c2ccccc2C(=O)N1CCCc1nc(-c2ccccc2)no1,0.8 (inactive)
22,Nc1ccc(Oc2ccc(Cl)cc2)cc1,0.8 (inactive)
23,COc1ccc(NCc2nnc(SCc3ccccc3)n2-c2ccc(OC)cc2)cc1,0.4 (inactive)
24,COc1cc(C2C(C(=O)OCCC#N)=C(C)NC3=C2S(=O)(=O)c2ccccc23)cc(OC)c1OC (stereo not given),0.5 (inactive)
25,CN=C1S/C(=C\c2ccc(Sc3ccc(Cl)cc3)o2)C(=O)N1C,0.7 (inactive)
26,CCC(C)NC(=O)c1c(N)n(/N=C/c2cccs2)c2nc3ccccc3nc12 (stereo not given),0.8 (inactive)
27,COc1ccc(Cl)cc1S(=O)(=O)Nc1cccc(C(=O)O)c1,0.9 (inactive)

row,SMILES,activation factor
1,CCOC(=O)Nc1ccc(S(=O)(=O)N(C)C(C)C)cc1,0.7 (inactive)
2,O=C(/C=C/c1ccccc1)c1ccoc1,0.8 (inactive)
3,O=C(NCc1ccccc1Cl)c1csc2c1CCCCC2,2.5 (active)
4,O=c1c([N+](=O)[O-])cc(C(F)(F)F)cn1Cc1cccc(Cl)c1,0.8 (inactive)
5,CCOC(=O)N1CCN(C(=O)c2cc3c(ccc4ccccc43)oc2=O)CC1,0.5 (inactive)
6,O=C(Nc1nnc(C2CC2)s1)c1ccccn1,1.3 (inactive)
7,Cc1nc(SCC(=O)N2CC(=O)Nc3ccccc32)c2c(C)c(C)sc2n1,0.4 (inactive)
8,Cc1cc(C)c2c(-n3cccc3)c(C(=O)NNS(=O)(=O)c3ccc(F)cc3)sc2n1,0 (inactive)
9,COc1ccc(N(CC(=O)N/N=C/c2cccs2)S(=O)(=O)c2ccc(OC)c(OC)c2)cc1,0.6 (inactive)
10,Cc1c(C#N)c(NC(=O)c2ccccc2)n(Cc2ccccc2)c1C,0.4 (inactive)
11,CN1OC(COC(=O)c2ccc(Cl)cc2)CC1c1ccccc1 (stereo not given),0.6 (inactive)
12,COc1ccc(N(CC(=O)N/N=C/c2cccc3c2OCCO3)S(=O)(=O)c2ccc(NC(C)=O)cc2)cc1,0.2 (inactive)
13,O=C(NCc1ccccn1)c1cc2ccccc2oc1=O,1.3 (inactive)
14,Cc1nn(C)c(Oc2ccccc2)c1CCNS(=O)(=O)c1ccc(F)cc1,0.5 (inactive)
15,Cc1nc(C)c(C(=O)Nc2ccc(C)c(F)c2)o1,1 (inactive)
16,COc1ccc(-c2nc(-c3ccccc3)no2)c(OC)c1,1.1 (inactive)
17,O=C(NNC(=O)c1cccnc1)Nc1ccccc1,1.1 (inactive)
18,CC1(C)CC(=O)C2=C(C1)N=C1SCCC(=O)N1C2c1ccc(C(F)(F)F)cc1 (stereo not given),1.2 (inactive)
19,CNC(=O)c1csc(-c2ccccc2)n1,0.9 (inactive)
20,O=C(c1cc(-c2ccc(O)cc2)on1)N1CCCc2ccccc21,0.4 (inactive)
21,Cc1cc(C)nc(NC(=O)Nc2ccccc2C(F)(F)F)n1,2.9 (active)
22,O=c1c2ccccc2nc2n1C(CSCc1ccccc1)CS2 (stereo not given),0.9 (inactive)
23,COc1ccc(OC)c(NC(=O)c2cnn(-c3ccccc3Cl)c2NC(=O)c2ccco2)c1,0.8 (inactive)
24,Cc1n[nH]c(=S)n1/N=C/c1ccc(Br)o1,1 (inactive)
25,Cc1cc([N+](=O)[O-])ccc1NCc1cccc([N+](=O)[O-])c1,1 (inactive)
26,CCN1CCN(C(=O)/C=C\C(=O)O)CC1,1 (inactive)
27,C=CCn1c(COc2ccccc2)nnc1SCC(=O)NCC(=O)OCC,1.1 (inactive)

row,SMILES,activation factor
1,O=S(=O)(NCc1ccccn1)c1ccc(F)cc1,1 (inactive)
2,Cc1nc(C)c(C(=O)Nc2cccc(C)c2C)o1,1 (inactive)
3,CCOC(=O)N1CCN(CC(=O)c2c(C)[nH]c3ccccc23)CC1,1.6 (inactive)
4,Cc1cccc(C)c1NC(=O)CCS(=O)(=O)c1cccc2nsnc12,1 (inactive)
5,Cc1nc(Cl)c2oc3ccccc3c2n1,0.9 (inactive)
6,Cc1ccc(NC(=O)C2CC(c3ccc(F)cc3)=NO2)cc1 (stereo not given),0.8 (inactive)
7,Cc1nn(-c2ccccn2)c2c1C(c1ccncc1)C1=C(CC(C)(C)CC1=O)N2 (stereo not given),0.2 (inactive)
8,CCOc1ccc(NC(=O)C2CC(=O)N=C(N)S2)cc1 (stereo not given),1 (inactive)
9,COc1ccc(S(=O)(=O)Nc2ccc(F)cc2)c(C)c1C,0.3 (inactive)
10,O=C(C(NS(=O)(=O)c1cccc2nsnc12)c1ccccc1)N1CCN(c2ccccc2)CC1 (stereo not given),0 (inactive)
11,CCOc1ccccc1C(=O)NCCCn1ccnc1,0.3 (inactive)
12,O=C(O)C1CC=CCC1C(=O)Nc1ccccc1C(=O)N1CCN(c2ccccc2)CC1 (stereo not given),0.9 (inactive)
13,CCN1CCN(c2ccc([N+](=O)[O-])cc2C(=O)c2ccc(Cl)cc2)CC1,1.6 (inactive)
14,COC(=O)/C=C/C(=O)NCc1ccco1,1 (inactive)
15,COc1ccc(-c2noc(-c3cccc(OC)c3OC)n2)cc1OC,2 (active)
16,COc1ccc(S(=O)(=O)Nc2ccc(S(=O)(=O)N3CCCCC3)cc2)cc1OC,0.1 (inactive)
17,O=C(NCCCN1CCN(C2CCCCC2)CC1)Nc1ccccc1C(F)(F)F,1 (inactive)
18,COc1ccc(C(=O)N2CCc3cc(OC)c(OC)cc3C2c2cccc([N+](=O)[O-])c2)cc1 (stereo not given),0.4 (inactive)
19,Cc1ccc(C(=O)N/C(=C/c2ccco2)C(=O)NCCc2c[nH]c3ccccc23)cc1C,0.5 (inactive)
20,C=CCn1c(COc2cccc3cccnc23)nnc1SCC(=O)OC,4.1 (active)
21,CC(NC(=O)c1cc(-c2ccccc2)on1)c1ccccc1 (stereo not given),1.2 (inactive)
22,O=C(CCCN1C(=O)c2cccc3cccc(c23)C1=O)N1CCN(Cc2ccc3c(c2)OCO3)CC1,2.4 (active)
23,CCc1cc(C(c2ccccc2OC)N2CCOCC2)c(NC(=O)c2ccccc2)s1 (stereo not given),0.1 (inactive)
24,Cc1ccc(N2CCN(C3=NC(=O)/C(=C\c4cccs4)S3)CC2)cc1,2.3 (active)
25,COc1ccccc1CNC(=O)C1CCCN(S(=O)(=O)c2cccc3cccnc23)C1 (stereo not given),2.9 (active)
26,O=c1c2ccccc2nc2n1C(CSCc1cccc(C(F)(F)F)c1)CS2 (stereo not given),0.6 (inactive)
27,O=C(CCc1ccc(S(=O)(=O)N2CCOCC2)cc1)Nc1ccc2ccccc2c1,0.4 (inactive)

row,SMILES,activation factor
1,O=C(COc1ccccc1)NCc1ccc2c(c1)OCO2,0.7 (inactive)
2,Cc1cc(SCC(=O)c2ccccc2)nc(SCC(=O)c2ccccc2)n1,0.3 (inactive)
3,O=C(Nc1cccc2ccccc12)N1CCN(Cc2ccc3c(c2)OCO3)CC1,0.6 (inactive)
4,Clc1ccc(Cl)c(Oc2ccc(Oc3nc(Cl)ccc3Cl)cc2)n1,2 (active)
5,CC(CC(=O)Nc1cc(C(F)(F)F)ccc1Cl)c1ccccc1 (stereo not given),2.4 (active)
6,O=C(CN1CCOCC1)Nc1ccc(NC(=O)CN2CCOCC2)c(Cl)c1,1 (inactive)
7,COc1cccc2cc(C(=O)N(C)C)c(=O)oc12,2 (active)
8,O=C(Nc1ccccc1C(F)(F)F)c1cc(-c2ccc(O)cc2)on1,3.3 (active)
9,COc1ccccc1NC(=S)NC(=O)C(C)C,0.9 (inactive)
10,CCOc1ccccc1NC(=O)CCc1ccc(C)o1,2.8 (active)
11,O=C1c2cccnc2C(=O)N1Cc1cccs1,0.9 (inactive)
12,COc1ccc(NC(=O)C2CCCN(S(=O)(=O)c3cccc4cccnc34)C2)cc1 (stereo not given),1.5 (inactive)
13,O=S(=O)(c1cccs1)N1CCc2ccccc2C1,3.1 (active)
14,COc1ccc(/C=C(\NC(=O)c2ccc(OC)c(OC)c2)C(=O)NCCc2c[nH]c3ccccc23)cc1,0.6 (inactive)
15,O=C(CCS(=O)(=O)c1cccc2nsnc12)N1CCN(c2ccccc2F)CC1,2.4 (active)
16,CC(=O)N/C(=C/c1ccc(Cl)cc1)C(=O)NCCc1c[nH]c2ccccc12,2.7 (active)
17,O=C(CNS(=O)(=O)c1cccc(C(F)(F)F)c1)Nc1ccccc1F,1.2 (inactive)
18,Cc1cc(OCCOc2cccc3cccnc23)c(C)cc1Cl,2.7 (active)
19,Cc1nc2ccc(NC(=O)C(F)(F)F)cc2o1,1 (inactive)
20,O=C(Nc1ccc2sc3ccccc3c(=O)c2c1)c1ccccc1Cl,1.1 (inactive)
21,O=C(Nc1ccc(Br)cc1)c1cccc(NC(=O)C2C3CC4OC(=O)C2C4C3)c1 (stereo not given),0.3 (inactive)
22,CCOc1ccc(S(=O)(=O)Nc2ccc(S(=O)(=O)Nc3cc(OC)ccc3OC)cc2)cc1,0.2 (inactive)
23,Cc1ccc(NC(=S)NC2CCCC2)cc1,0.7 (inactive)
24,Cc1ccc(S(=O)(=O)NCC(=O)OCC(=O)N2CCc3ccccc32)cc1,1.3 (inactive)

# From PubChem BioAssay AID1024 (Sanford-Burnham Center for Chemical Genomics, 2008)
